Reference: PubChem BioAssay AID588689 (Southern Research Specialized Biocontainment Screening …, 2011)
The whole screen tested about 340,000 compounds, of which about 1,000 (0.29%) were called active. No stated cut-off is given here; in the data, inconclusive means inhibition above about 29% without an active follow-up result; inactive means below that. The list is a sample of the results. Results with a measured potency or affinity are listed apart.

Biological target: Genome polyprotein (Dengue virus type 2 (strain 16681-PDK53)) (UniProt P29991)
Sequence (P29991 whole entry, looked up): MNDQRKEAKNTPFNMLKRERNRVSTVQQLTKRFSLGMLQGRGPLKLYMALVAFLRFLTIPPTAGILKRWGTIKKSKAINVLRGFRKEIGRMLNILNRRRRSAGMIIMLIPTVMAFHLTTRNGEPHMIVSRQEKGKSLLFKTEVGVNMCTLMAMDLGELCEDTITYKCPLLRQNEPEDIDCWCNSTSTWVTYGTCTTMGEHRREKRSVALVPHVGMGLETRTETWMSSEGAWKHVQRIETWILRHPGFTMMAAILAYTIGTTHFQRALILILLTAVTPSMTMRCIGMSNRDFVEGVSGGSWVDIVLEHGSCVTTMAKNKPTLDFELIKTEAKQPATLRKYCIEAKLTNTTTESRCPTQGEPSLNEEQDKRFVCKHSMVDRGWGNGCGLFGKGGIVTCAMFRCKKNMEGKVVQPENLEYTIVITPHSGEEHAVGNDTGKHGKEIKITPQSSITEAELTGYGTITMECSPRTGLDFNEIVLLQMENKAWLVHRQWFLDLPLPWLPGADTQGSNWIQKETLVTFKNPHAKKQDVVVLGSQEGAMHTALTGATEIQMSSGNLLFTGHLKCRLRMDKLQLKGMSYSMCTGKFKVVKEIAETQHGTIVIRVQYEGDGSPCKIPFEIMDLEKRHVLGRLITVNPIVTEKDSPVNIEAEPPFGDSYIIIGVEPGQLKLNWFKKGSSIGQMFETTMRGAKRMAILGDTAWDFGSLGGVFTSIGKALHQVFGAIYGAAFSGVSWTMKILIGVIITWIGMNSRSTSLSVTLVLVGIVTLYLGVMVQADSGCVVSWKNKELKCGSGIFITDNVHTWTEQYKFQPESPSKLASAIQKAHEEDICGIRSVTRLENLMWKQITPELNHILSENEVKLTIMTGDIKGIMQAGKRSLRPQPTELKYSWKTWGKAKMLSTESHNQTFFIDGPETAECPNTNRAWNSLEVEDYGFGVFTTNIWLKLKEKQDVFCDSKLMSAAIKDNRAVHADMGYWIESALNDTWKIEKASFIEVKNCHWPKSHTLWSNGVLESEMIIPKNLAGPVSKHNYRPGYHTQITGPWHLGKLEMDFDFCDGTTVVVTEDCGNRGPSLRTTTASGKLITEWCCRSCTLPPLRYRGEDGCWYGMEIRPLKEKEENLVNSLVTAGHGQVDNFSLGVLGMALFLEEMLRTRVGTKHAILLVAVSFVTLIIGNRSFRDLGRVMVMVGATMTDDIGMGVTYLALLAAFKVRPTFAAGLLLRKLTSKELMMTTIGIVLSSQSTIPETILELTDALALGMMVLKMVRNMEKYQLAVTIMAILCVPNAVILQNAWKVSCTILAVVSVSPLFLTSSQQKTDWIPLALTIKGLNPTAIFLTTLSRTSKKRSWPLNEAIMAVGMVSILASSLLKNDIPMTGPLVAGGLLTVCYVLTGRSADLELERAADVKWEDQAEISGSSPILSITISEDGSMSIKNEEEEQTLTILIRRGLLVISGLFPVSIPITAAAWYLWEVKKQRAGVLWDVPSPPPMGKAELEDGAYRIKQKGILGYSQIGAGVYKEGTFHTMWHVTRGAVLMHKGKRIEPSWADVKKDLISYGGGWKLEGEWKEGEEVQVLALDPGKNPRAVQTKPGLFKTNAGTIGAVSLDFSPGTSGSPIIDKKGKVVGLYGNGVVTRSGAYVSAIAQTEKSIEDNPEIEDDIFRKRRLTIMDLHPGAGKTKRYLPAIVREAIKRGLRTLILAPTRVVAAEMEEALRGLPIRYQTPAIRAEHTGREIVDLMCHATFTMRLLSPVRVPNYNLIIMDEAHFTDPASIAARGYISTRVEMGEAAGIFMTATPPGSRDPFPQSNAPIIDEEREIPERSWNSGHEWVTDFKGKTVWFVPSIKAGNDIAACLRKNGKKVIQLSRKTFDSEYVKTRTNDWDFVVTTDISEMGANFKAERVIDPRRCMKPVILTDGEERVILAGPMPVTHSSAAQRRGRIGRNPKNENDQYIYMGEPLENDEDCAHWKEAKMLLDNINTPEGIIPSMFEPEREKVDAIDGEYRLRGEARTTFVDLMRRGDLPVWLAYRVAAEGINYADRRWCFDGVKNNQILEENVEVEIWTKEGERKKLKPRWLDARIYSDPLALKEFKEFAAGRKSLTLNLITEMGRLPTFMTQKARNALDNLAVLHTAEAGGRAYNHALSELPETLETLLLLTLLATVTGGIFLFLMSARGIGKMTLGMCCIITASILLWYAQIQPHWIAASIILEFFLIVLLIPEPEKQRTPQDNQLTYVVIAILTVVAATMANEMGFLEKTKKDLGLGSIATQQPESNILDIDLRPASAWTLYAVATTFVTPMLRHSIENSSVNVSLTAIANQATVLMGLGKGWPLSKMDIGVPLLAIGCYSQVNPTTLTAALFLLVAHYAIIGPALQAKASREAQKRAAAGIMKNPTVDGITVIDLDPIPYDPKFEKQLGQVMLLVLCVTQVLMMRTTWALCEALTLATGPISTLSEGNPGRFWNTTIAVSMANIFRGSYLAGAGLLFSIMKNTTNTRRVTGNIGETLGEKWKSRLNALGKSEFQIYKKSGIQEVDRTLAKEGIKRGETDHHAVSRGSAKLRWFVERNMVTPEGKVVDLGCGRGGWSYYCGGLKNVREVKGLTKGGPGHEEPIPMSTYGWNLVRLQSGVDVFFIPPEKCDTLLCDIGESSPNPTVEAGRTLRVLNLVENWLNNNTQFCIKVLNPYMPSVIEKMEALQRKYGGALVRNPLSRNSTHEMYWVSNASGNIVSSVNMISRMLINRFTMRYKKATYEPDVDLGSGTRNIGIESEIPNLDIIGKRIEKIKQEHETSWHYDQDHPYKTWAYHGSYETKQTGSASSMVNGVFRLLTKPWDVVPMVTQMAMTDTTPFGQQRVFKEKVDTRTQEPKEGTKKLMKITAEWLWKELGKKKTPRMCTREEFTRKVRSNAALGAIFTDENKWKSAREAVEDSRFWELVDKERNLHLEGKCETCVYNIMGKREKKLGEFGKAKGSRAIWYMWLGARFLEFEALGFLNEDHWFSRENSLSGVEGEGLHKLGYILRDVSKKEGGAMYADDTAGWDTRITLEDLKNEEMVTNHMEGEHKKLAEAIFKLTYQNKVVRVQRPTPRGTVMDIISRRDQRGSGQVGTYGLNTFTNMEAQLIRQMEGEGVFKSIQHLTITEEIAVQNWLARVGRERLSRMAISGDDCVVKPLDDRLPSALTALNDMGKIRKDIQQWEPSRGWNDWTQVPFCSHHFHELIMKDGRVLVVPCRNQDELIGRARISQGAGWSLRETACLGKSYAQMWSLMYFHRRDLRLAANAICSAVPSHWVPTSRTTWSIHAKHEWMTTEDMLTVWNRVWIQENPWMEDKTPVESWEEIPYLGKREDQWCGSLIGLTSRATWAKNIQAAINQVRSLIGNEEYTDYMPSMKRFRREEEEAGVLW
Assay: flavivirus cap methylation enzyme inhibition – biochemical, confirmation dose response, primary screen (AID 588689)
Conditions: Dengue-2 NS5 methyltransferase capping enzyme assay, at 25 µM, stronger effect = higher value
[1] = measured here: pilot screen replicate inhibition

Row | SMILES | inhibition | inhibition [1] [%]
1 | N#C/C(=C\c1ccc([N+](=O)[O-])cc1)C(=O)Nc1ccccc1O | 8.94% (inactive) | –
2 | Brc1ccc(-c2nnc3n2CCCCC3)cc1 | -4.77% (inactive) | –
3 | Cc1ccccc1CSCCNC(=O)COc1ccc(Cl)cc1 | -3.24% (inactive) | –
4 | Cc1occc1C(=O)NNC(=O)c1ccccc1[N+](=O)[O-] | 1.62% (inactive) | –
5 | CCC(=O)N1CCc2cc(Br)cc(S(=O)(=O)NCc3ccco3)c21 | 0% (inactive) | –
6 | O=C1OC(c2ccc(Cl)cc2)/C(=C(/O)c2ccccc2)C1=O (configuration not stated) | 28.1% (inactive) | –
7 | CC(=O)C1=C(O)C(=O)OC1c1ccc(Cl)cc1 (configuration not stated) | -3.11% (inactive) | –
8 | CC(=O)C1=C(O)C(=O)OC1c1ccc(C)cc1 (configuration not stated) | -9.38% (inactive) | –
9 | O=C(O)c1ccccc1C(=O)c1ccc(Cl)cc1 | 1.15% (inactive) | –
10 | CC(=O)Nc1ccc(S(=O)(=O)N2CCC(N3CCCCCC3)CC2)cc1 | -3.4% (inactive) | –
11 | CCOc1ccc(NC(=O)C2=NN(c3ccccc3)C(=O)CC2)cc1S(=O)(=O)N1CCCCC1 | -4.38% (inactive) | –
12 | COc1cccc(N2CC(O)Cn3c2nc2c3c(=O)[nH]c(=O)n2C)c1 (configuration not stated) | -3.08% (inactive) | –
13 | COc1ccc(NC(=O)c2ccc(S(=O)(=O)N3CC(C)OC(C)C3)cc2)cc1 (configuration not stated) | 3.36% (inactive) | –
14 | CN(CC(=O)Nc1ccc(S(=O)(=O)N(C)C)cc1)Cc1ccc(C(F)(F)F)cc1 | 2.22% (inactive) | –
15 | COc1cc(CN(C)Cc2cccc3ccccc23)cc([N+](=O)[O-])c1O | 11.1% (inactive) | 0.595
16 | O=[N+]([O-])c1cccc(C=Nc2cccc3ccccc23)c1O | 14.3% (inactive) | –
17 | O=[N+]([O-])c1ccccc1N=Nc1ccc(O)cc1 | 0% (inactive) | –
18 | O=C(c1cc(O)c(O)c([N+](=O)[O-])c1)c1ccccc1F | -7.33% (inactive) | –
19 | Nc1ccc(N=Nc2ccccc2)cc1[N+](=O)[O-] | -3.11% (inactive) | –
20 | Nc1ccc(-c2ccc(N)c([N+](=O)[O-])c2)cc1[N+](=O)[O-] | -9.54% (inactive) | –

Row | SMILES | inhibition | inhibition [1] [%]
21 | Cc1cc(Nc2ccccc2C(=O)O)n2ncnc2n1 | 6.29% (inactive) | –
22 | Cn1c(N)c(S(=O)(=O)N2CCN(c3ccccc3F)CC2)c(=O)n(C)c1=O | -7.15% (inactive) | –
23 | CC(C)CC(=O)Nc1ccc(C(=O)COC(=O)C2CCC2)cc1 | -0.65% (inactive) | –
24 | O=C1C2C3C=CC(C4CC34)C2C(=O)N1Cc1ccco1 (configuration not stated) | -2.18% (inactive) | –
25 | CSCCC(NS(=O)(=O)c1ccc(F)cc1)C(=O)NCc1ccc(S(N)(=O)=O)cc1 (configuration not stated) | 3.04% (inactive) | –
26 | C=CCn1c(SCC(=O)NC2CCCC2)nnc1-c1ccncc1 | -3.89% (inactive) | –
27 | Cc1ccc(S(=O)(=O)Nc2ccc3ncccc3c2[N+](=O)[O-])cc1 | -1.93% (inactive) | –
28 | Cc1cc(C)c(S(=O)(=O)/N=C2\C=C(NS(=O)(=O)c3ccccc3)C(=O)c3ccccc32)c(C)c1 | 25.3% (inactive) | –
29 | Cc1ccccc1NC1=C/C(=N\S(=O)(=O)c2cccs2)c2ccccc2C1=O | 63.2% (inactive) | –
30 | Cc1ccc(S(=O)(=O)Nc2ccc3cc([N+](=O)[O-])ccc3c2[N+](=O)[O-])cc1 | -2.33% (inactive) | –
31 | CCc1ccc(S(=O)(=O)/N=C2\C=C(Nc3ccc(O)cc3)C(=O)c3ccccc32)cc1 | 8.96% (inactive) | –
32 | CCc1ccc(S(=O)(=O)Nc2ccccn2)cc1 | -5.27% (inactive) | -6.09
33 | Cc1ccc(NC2=C/C(=N/S(=O)(=O)c3cccs3)c3ccccc3C2=O)cc1 | 1.1% (inactive) | –
34 | Cc1ccc(Nc2nnc(SC(C)C(=O)NCC3CCCO3)s2)cc1C (configuration not stated) | 4.44% (inactive) | –
35 | CCc1ccc(N(C(=O)C(F)(F)F)C(C(=O)NC2CCCCC2)c2ccncc2)cc1 (configuration not stated) | 0.69% (inactive) | –
36 | Cc1n[nH]c(C)c1CCCCOc1ccccc1[N+](=O)[O-] | -3.29% (inactive) | -1.21
37 | CSc1nnc(C)c(=O)n1COC(=O)COc1ccccc1F | 9.2% (inactive) | –
38 | COc1ccc(CCn2c(C)c(C(C)=O)c3cc(OC(=O)c4ccco4)ccc32)cc1OC | -1.6% (inactive) | –
39 | COc1ccccc1-n1c(CNC(=O)c2ccc(S(=O)(=O)N3CCOCC3)cc2)n[nH]c1=S | -4.46% (inactive) | –
40 | C=C(C)CN1C(=O)c2ccccc2C1=O | 2.04% (inactive) | –

Row | SMILES | inhibition | inhibition [1] [%]
41 | CC(=O)N1N=C(c2ccc(C)o2)CC1c1ccc(Br)cc1 (configuration not stated) | -4.86% (inactive) | –
42 | COc1cc2c(cc1OC)C(COc1cccc(C(F)(F)F)c1)NCC2 (configuration not stated) | 6.97% (inactive) | –
43 | CCCCOc1ccc(C(=O)NCC(=O)NC2CC2)cc1 | 1.44% (inactive) | –
44 | CCOC(=O)c1nc[nH]c1C | -4.86% (inactive) | –
45 | Cc1ccc(S(=O)(=O)Nc2ccccc2-c2ccccc2)cc1 | -9.37% (inactive) | –
46 | CC(C)c1ccc(-c2csc3nc[nH]c(=O)c23)cc1 | -4.66% (inactive) | –
47 | CC(=O)OC1(C)C=Cc2ccccc2C1=NS(=O)(=O)c1ccccc1 (configuration not stated) | 4% (inactive) | –
48 | COc1ccc(S(=O)(=O)/N=C2\C=C(Nc3ccc(O)cc3)C(=O)c3ccccc32)cc1 | 10.3% (inactive) | –
49 | Cc1ccc(S(=O)(=O)/N=C2\C=C(NS(=O)(=O)c3ccccc3)C(=O)c3ccccc32)c(C)c1 | 13.1% (inactive) | –
50 | CN1C/C(=N\S(=O)(=O)c2ccccc2)N(C)C1=O | -4.44% (inactive) | –
51 | Cc1ccc(NC2=C/C(=N\S(=O)(=O)c3cccs3)c3ccccc3C2=O)c(C)c1 | 12.8% (inactive) | –
52 | Cc1ccc(S(=O)(=O)Nc2ccccc2C(N)=O)cc1 | -8.11% (inactive) | -8.21
53 | O=[N+]([O-])c1cc(C(F)(F)F)ccc1-n1nnc2ccccc21 | 1.31% (inactive) | –
54 | Cc1cc2cc(CNC(=O)Nc3cccc(Cl)c3)ccc2n1C | 22.2% (inactive) | –
55 | COCCNc1nnc(SCC(=O)NC(=O)c2ccc(Cl)cc2)s1 | 2.89% (inactive) | –
56 | COc1ccc(OC)c(NC(=O)c2cccc(N3C(=O)C4C5CCC(C5)C4C3=O)c2)c1 (configuration not stated) | -6.74% (inactive) | –
57 | CCOC(=O)CCC(NC(=O)CCC(=O)NC(CCC(=O)OCC)C(=O)OCC)C(=O)OCC (configuration not stated) | -7.26% (inactive) | –
58 | O=C(CNC(=O)c1ccccc1F)NCCN1C(=O)S/C(=C\c2ccc3c(c2)OCO3)C1=O | -1.45% (inactive) | –
